Where “and” joins values, the source holds several entries; their conditions need not be identical. Equal entries are not always repeated. Records with an inconclusive call do not appear. A structure can be active in one record and inactive in another. Calls of active or inactive are those of the source. The calls were made as follows: active = hit-call score of the fitted dose curve at least 0.9, where 1 is the maximum; inconclusive = response in the unintended direction; inactive = score below 0.9.

The source of these data is PubChem BioAssay (EPA / NIEHS).

Experiment [1] can be described thus: ATG_M_19_XSP1: Attagene TRANS-FACTORIAL Multi-Species (XSP1) HepG2 Assay for M19 Transcription Factor (Internal Marker) (AID 2283798). A digest of the protocol: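 HepG2 cells transiently transfected with multiplexed GAL4-UAS reporter units, dosed 24 h with 3 nM 6-alpha-fluorotestosterone present for partial AR stimulation. Reporter mRNA measured by RT-PCR with capillary electrophoresis; gain-of-signal fitted relative to DMSO.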

Experiment [2] can be described thus: ATG_M_32_XSP1: Attagene TRANS-FACTORIAL Multi-Species (XSP1) HepG2 Assay for M32 Transcription Factor (Internal Marker) (AID 2283799). A digest of the protocol:
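HepG2 cells transiently transfected with multi-species TRANS reporter units, dosed 24 h with 3 nM 6-alpha-fluorotestosterone present. Internal-marker reporter mRNA quantified by RT-PCR and capillary electrophoresis; positive-direction fit versus DMSO.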

Experiment [3] deals with Peroxisome proliferator-activated receptor gamma (Homo sapiens) (UniProt P37231). Nature of the experiment: ATG_hPPARg_XSP1: Attagene TRANS-FACTORIAL Multi-Species (XSP1) HepG2 Assay for human Peroxisome Proliferator-activated Receptor gamma (PPARg) (AID 2283800). Summed up: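 HepG2 cells transiently transfected with GAL4-UAS reporter units carrying chimeric NR-Gal4 proteins; 3 nM 6-alpha-fluorotestosterone present. After 24 h dosing, reporter mRNA quantified by RT-PCR and capillary electrophoresis; gain of signal relative to DMSO.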

Experiment [4] relates to zebrafish Peroxisome Proliferator-activated Receptor gamma (PPARg), gene 557037. Nature of the experiment: ATG_zfPPARg_XSP1: Attagene TRANS-FACTORIAL Multi-Species (XSP1) HepG2 Assay for zebrafish Peroxisome Proliferator-activated Receptor gamma (PPARg) (AID 2283801). A digest of the protocol: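 HepG2 cells transiently transfected with GAL4-UAS reporter units including a zebrafish PPARg–GAL4 chimera, dosed 24 h with 3 nM 6-alpha-fluorotestosterone present. Reporter mRNA quantified by RT-PCR, FAM labelling, HpaI digestion and capillary electrophoresis; induction versus DMSO.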

The target in experiment [5] is mouse Peroxisome Proliferator-activated Receptor gamma (PPARg), Pparg (gene 19016) (UniProt P37238). Nature of the experiment: ATG_mPPARg_XSP1: Attagene TRANS-FACTORIAL Multi-Species (XSP1) HepG2 Assay for mouse Peroxisome Proliferator-activated Receptor gamma (PPARg) (AID 2283802). A digest of the protocol:
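HepG2 cells transiently transfected with GAL4-UAS reporter units driven by mouse PPARg–GAL4 chimera; 3 nM 6-alpha-fluorotestosterone present. After 24 h dosing, reporter mRNA quantified by RT-PCR, fluorescent labelling and capillary electrophoresis; gain of signal versus DMSO.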

Experiment [6] has as its target Nuclear receptor subfamily 1 group I member 2 (Mus musculus) (UniProt O54915). Nature of the experiment: ATG_mPXR_XSP1: Attagene TRANS-FACTORIAL Multi-Species (XSP1) HepG2 Assay for mouse Pregnane X Receptor (PXR) (AID 2283803). A digest of the protocol:
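Transiently transfected HepG2 cells expressing a receptor-Gal4 chimera drive a GAL4-UAS reporter; 3 nM 6-alpha-fluorotestosterone included. Reporter mRNA read 24 h post-dose by RT-PCR and capillary electrophoresis; gain of signal relative to DMSO.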

Experiment [7] relates to turtle Thyroid Hormone Receptor, alpha (TRa), gene 101949057. Nature of the experiment: ATG_trTRa_XSP1: Attagene TRANS-FACTORIAL Multi-Species (XSP1) HepG2 Assay for turtle Thyroid Hormone Receptor, alpha (TRa) (AID 2283806). Summed up:
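HepG2 cells transiently transfected with GAL4-UAS reporter units and chimeric receptor-Gal4 constructs, with 3 nM 6-alpha-fluorotestosterone present. Reporter mRNA was quantified 24 h after dosing by RT-PCR, 6-FAM labelling and capillary electrophoresis; gain of signal versus DMSO.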

Experiment [8] concerns the target human Thyroid hormone Receptor beta (TRb), THRB (gene 7068) (UniProt P10828). Nature of the experiment: ATG_hTRb_XSP1: Attagene TRANS-FACTORIAL Multi-Species (XSP1) HepG2 Assay for human Thyroid hormone Receptor beta (TRb) (AID 2283808). A digest of the protocol: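 HepG2 cells transiently transfected with reporter units driving GAL4-UAS reporters for chimeric NR-Gal4 proteins; 24 h chemical exposure with 3 nM 6-alpha-fluorotestosterone present. Reporter mRNA quantified by RT-PCR and capillary electrophoresis, gain of signal versus DMSO.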

In experiment [9] the target is zebrafish Thyroid Hormone Receptor beta (TRb), thrb (gene 30607) (UniProt Q9PVE4). Nature of the experiment: ATG_zfTRb_XSP1: Attagene TRANS-FACTORIAL Multi-Species (XSP1) HepG2 Assay for zebrafish Thyroid Hormone Receptor beta (TRb) (AID 2283809). Summed up:
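HepG2 cells transiently transfected with multiplexed GAL4-UAS reporter units expressing chimeric zebrafish TRb–Gal4. Dosed 24 h with 3 nM 6-alpha-fluorotestosterone present; reporter mRNA measured by RT-PCR, HpaI digestion and capillary electrophoresis; gain of signal versus DMSO.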

Experiment [10] is described as follows: ATG_M_06_XSP2: Attagene TRANS-FACTORIAL Multi-Species (XSP2) HepG2 Assay for M06 Transcription Factor (Internal Marker) (AID 2283811).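 Also: hits are increases in signal above the DMSO baseline.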 Summed up:
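HepG2, multiplexed reporter transfection; 24 h dosing; AR stimulated with 3 nM 6-alpha-fluorotestosterone + 1.5 nM norgestrel; RNA → RT-PCR → 6-FAM primer extension → HpaI → CE. Positive direction vs DMSO.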

Experiment [11] addresses Estrogen receptor beta (Homo sapiens) (UniProt Q92731). Nature of the experiment: ATG_hERb_XSP2: Attagene TRANS-FACTORIAL Multi-Species (XSP2) HepG2 Assay for human Estrogen Receptor (ERb) (AID 2283813).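 Also: actives raise reporter mRNA above DMSO so AC50 reflects agonist induction.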 A digest of the protocol:
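HepG2 cells transiently transfected with GAL4-UAS reporter units and chimeric human ERb-Gal4, 24 h exposure. Reporter mRNA quantified by RT-PCR with FAM labelling, HpaI digestion and capillary electrophoresis; gain of signal versus DMSO.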

For experiment [12], the system named is turtle Androgen Receptor (AR), gene 101947425. As to the kind of experiment: ATG_trAR_XSP2: Attagene TRANS-FACTORIAL Multi-Species (XSP2) HepG2 Assay for turtle Androgen Receptor (AR) (AID 2283815). A digest of the protocol:
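HepG2 cells transiently transfected with GAL4-UAS reporter units for chimeric NR-Gal4 receptors; 24 h dosing in presence of 3 nM 6-alpha-fluorotestosterone and 1.5 nM norgestrel. Reporter mRNA by RT-PCR and capillary electrophoresis, gain of signal versus DMSO.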

The target of experiment [13] is chicken Estrogen Receptor (ERa), ESR1 (gene 396099) (UniProt P06212). As to the kind of experiment: ATG_chERa_XSP2: Attagene TRANS-FACTORIAL Multi-Species (XSP2) HepG2 Assay for chicken Estrogen Receptor (ERa) (AID 2283817).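 Also: actives raise reporter signal above DMSO so AC50 reflects ER activation.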 Summed up:
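Transient MRTU transfection of HepG2 → 24 h chemical dosing → TriZol RNA, oligo(dT) RT → PCR, 6-FAM primer extension, HpaI digest → CE quantitation of chicken ERa-Gal4-driven reporter mRNA. Positive direction vs DMSO.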

In experiment [14] the test system is zebrafish Estrogen Receptor (ER2a), gene 317734. Nature of the experiment: ATG_zfER2a_XSP2: Attagene TRANS-FACTORIAL Multi-Species (XSP2) HepG2 Assay for zebrafish Estrogen Receptor (ER2a) (AID 2283818).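 Also: hits raise reporter mRNA so AC50 reflects activation of zebrafish ER2a.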 Summed up:
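HepG2 cells transiently transfected with GAL4-UAS reporter units and chimeric zebrafish ER2a-Gal4, exposed 24 h; medium contains 3 nM 6-alpha-fluorotestosterone and 1.5 nM norgestrel. Reporter mRNA quantified by RT-PCR, HpaI digestion, capillary electrophoresis; gain versus DMSO.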

For experiment [15], the target named is zebrafish Estrogen Receptor (ER1), esr1 (gene 259252) (UniProt P57717). Nature of the experiment: ATG_zfER1_XSP2: Attagene TRANS-FACTORIAL Multi-Species (XSP2) HepG2 Assay for zebrafish Estrogen Receptor (ER1) (AID 2283816). A digest of the protocol: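 HepG2 cells transiently transfected with a GAL4-UAS reporter and a chimeric zebrafish ER1-Gal4 construct, dosed 24 h. Reporter mRNA quantified by RT-PCR, labelling, HpaI digestion and capillary electrophoresis, relative to DMSO.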

Experiment [16] addresses frog Thyroid hormone Receptor alpha (TRa), thra-a (gene 397942) (UniProt P15204). Nature of the experiment: ATG_frTRa_XSP1: Attagene TRANS-FACTORIAL Multi-Species (XSP1) HepG2 Assay for frog Thyroid hormone Receptor alpha (TRa) (AID 2283804). A digest of the protocol:
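HepG2 cells transiently transfected with frog TRa-GAL4 chimeric reporter units, dosed 24 hr with 3 nM 6-alpha-fluorotestosterone present; reporter mRNA quantified by RT-PCR, fluorescent labelling and capillary electrophoresis, gain of signal versus DMSO.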

The nature of experiment [17]: ATG_XTT_Cytotoxicity_XSP1: Cytotoxicity Assessment in the Attagene TRANS-FACTORIAL Multi-Species (XSP1) HepG2 Assay (AID 2283810). A digest of the protocol:
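XTT viability readout taken at 24 hours post-dosing in HepG2 liver cells co-treated with 3 nM 6-alpha-fluorotestosterone. Signal loss relative to DMSO controls reflects cytotoxicity.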

Experiment [18] has as its target GAL4 Transcription Factor (Internal Marker), GAL4 (gene 855828) (UniProt P04386). Nature of the experiment: ATG_GAL4_XSP2: Attagene TRANS-FACTORIAL Multi-Species (XSP2) HepG2 Assay for GAL4 Transcription Factor (Internal Marker) (AID 2283814).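 Also: GAL4 reporter mRNA background control in MRTU transfected cells not a receptor target.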 A digest of the protocol: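 HepG2 cells transiently transfected with GAL4-UAS reporter units, stimulated with 3 nM 6-alpha-fluorotestosterone plus 1.5 nM norgestrel, dosed 24 h. Reporter mRNA by RT-PCR/capillary electrophoresis; gain-of-signal fit versus DMSO, background control.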

The target in experiment [19] is human Thyroid hormone Receptor alpha (TRa), THRA (gene 7067) (UniProt P10827). As to the kind of experiment: ATG_hTRa_XSP1: Attagene TRANS-FACTORIAL Multi-Species (XSP1) HepG2 Assay for human Thyroid hormone Receptor alpha (TRa) (AID 2283805). Summed up:
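HepG2 cells transiently transfected with GAL4-UAS reporter units expressing chimeric NR-Gal4 proteins, dosed 24 hours with 3 nM 6-alpha-fluorotestosterone present. Reporter mRNA measured by RT-PCR and capillary electrophoresis; gain of signal fitted versus DMSO.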

Experiment [20] concerns the target zebrafish Thyroid Hormone Receptor alpha (TRa), thraa (gene 30670) (UniProt Q98867). Nature of the experiment: ATG_zfTRa_XSP1: Attagene TRANS-FACTORIAL Multi-Species (XSP1) HepG2 Assay for zebrafish Thyroid Hormone Receptor alpha (TRa) (AID 2283807). A digest of the protocol:
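HepG2 cells transiently transfected with GAL4-UAS reporter units including a zebrafish TRa–Gal4 chimera, dosed 24 h with 3 nM 6-alpha-fluorotestosterone present. Reporter mRNA quantified by RT-PCR and capillary electrophoresis; gain versus DMSO.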

human Thyroid hormone Receptor beta (TRb), THRB (gene 7068), sequence (P10828 whole entry, looked up, the tested form may be a part): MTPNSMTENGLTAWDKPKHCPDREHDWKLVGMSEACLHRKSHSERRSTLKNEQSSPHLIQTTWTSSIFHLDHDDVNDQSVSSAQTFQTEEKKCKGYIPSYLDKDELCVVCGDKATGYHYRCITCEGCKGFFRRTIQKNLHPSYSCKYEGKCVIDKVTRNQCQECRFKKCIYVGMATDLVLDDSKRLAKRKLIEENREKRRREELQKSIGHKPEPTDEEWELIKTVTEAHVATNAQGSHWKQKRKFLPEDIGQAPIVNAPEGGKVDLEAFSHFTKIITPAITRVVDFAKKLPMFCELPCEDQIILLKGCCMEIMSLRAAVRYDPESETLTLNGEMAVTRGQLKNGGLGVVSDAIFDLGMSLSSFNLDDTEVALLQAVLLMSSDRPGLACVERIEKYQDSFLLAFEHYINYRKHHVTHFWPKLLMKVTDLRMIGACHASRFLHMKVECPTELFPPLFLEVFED
Peroxisome proliferator-activated receptor gamma (Homo sapiens), sequence (P37231 whole entry, looked up, the tested form may be a part): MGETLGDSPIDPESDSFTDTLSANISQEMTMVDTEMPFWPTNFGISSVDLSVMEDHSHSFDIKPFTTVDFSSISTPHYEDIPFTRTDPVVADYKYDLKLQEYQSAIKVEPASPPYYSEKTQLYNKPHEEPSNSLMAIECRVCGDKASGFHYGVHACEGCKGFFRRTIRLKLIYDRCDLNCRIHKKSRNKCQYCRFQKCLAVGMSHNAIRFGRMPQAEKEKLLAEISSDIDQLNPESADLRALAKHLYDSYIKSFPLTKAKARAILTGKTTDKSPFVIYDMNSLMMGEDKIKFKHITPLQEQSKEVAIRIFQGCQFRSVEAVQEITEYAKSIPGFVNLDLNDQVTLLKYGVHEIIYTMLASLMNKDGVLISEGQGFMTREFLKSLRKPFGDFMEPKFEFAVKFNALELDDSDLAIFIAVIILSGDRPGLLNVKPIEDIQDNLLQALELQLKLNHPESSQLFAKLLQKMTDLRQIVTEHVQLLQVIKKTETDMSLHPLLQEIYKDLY
Estrogen receptor beta (Homo sapiens), sequence (Q92731 whole entry, looked up, the tested form may be a part): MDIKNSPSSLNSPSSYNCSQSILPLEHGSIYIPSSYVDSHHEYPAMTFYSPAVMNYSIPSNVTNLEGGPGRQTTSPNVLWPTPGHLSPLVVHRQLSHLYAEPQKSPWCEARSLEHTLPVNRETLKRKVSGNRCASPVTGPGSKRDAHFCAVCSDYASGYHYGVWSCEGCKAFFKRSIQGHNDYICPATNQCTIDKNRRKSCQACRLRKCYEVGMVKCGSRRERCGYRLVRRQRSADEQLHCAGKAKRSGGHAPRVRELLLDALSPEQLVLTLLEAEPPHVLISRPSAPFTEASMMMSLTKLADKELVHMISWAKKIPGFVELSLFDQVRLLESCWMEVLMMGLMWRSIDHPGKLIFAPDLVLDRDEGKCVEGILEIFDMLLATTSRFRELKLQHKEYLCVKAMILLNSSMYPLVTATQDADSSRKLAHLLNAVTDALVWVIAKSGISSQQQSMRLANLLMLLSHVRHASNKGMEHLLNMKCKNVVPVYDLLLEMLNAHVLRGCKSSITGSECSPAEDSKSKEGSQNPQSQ
zebrafish Estrogen Receptor (ER1), esr1 (gene 259252), sequence (P57717 whole entry, looked up, the tested form may be a part): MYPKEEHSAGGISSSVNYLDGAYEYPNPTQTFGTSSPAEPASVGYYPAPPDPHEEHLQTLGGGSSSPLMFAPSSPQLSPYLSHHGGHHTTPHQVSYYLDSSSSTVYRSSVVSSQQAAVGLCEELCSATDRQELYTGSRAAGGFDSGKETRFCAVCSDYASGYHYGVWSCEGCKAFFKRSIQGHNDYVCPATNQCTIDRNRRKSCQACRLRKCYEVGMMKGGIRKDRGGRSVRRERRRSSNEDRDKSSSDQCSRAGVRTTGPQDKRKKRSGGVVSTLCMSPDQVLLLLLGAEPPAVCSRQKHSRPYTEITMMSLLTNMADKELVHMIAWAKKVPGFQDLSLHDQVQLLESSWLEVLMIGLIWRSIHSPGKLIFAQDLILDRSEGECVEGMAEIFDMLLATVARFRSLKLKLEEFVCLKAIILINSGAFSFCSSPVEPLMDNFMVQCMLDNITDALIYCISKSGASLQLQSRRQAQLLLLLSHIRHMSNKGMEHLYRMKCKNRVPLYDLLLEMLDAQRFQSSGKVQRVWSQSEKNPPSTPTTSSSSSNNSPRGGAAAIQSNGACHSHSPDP
zebrafish Thyroid Hormone Receptor beta (TRb), thrb (gene 30607), sequence (Q9PVE4 whole entry, looked up, the tested form may be a part): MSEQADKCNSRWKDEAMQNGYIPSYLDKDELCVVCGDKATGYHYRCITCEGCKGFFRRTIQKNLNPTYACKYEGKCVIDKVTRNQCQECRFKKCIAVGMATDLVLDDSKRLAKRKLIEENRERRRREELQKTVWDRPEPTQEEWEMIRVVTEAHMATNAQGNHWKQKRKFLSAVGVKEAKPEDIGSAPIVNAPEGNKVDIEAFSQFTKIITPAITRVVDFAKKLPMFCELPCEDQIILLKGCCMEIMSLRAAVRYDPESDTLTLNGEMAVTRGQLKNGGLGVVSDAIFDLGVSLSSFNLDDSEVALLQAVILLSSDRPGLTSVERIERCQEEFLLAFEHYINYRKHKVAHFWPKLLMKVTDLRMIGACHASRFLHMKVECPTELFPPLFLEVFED
chicken Estrogen Receptor (ERa), ESR1 (gene 396099), sequence (P06212 whole entry, looked up, the tested form may be a part): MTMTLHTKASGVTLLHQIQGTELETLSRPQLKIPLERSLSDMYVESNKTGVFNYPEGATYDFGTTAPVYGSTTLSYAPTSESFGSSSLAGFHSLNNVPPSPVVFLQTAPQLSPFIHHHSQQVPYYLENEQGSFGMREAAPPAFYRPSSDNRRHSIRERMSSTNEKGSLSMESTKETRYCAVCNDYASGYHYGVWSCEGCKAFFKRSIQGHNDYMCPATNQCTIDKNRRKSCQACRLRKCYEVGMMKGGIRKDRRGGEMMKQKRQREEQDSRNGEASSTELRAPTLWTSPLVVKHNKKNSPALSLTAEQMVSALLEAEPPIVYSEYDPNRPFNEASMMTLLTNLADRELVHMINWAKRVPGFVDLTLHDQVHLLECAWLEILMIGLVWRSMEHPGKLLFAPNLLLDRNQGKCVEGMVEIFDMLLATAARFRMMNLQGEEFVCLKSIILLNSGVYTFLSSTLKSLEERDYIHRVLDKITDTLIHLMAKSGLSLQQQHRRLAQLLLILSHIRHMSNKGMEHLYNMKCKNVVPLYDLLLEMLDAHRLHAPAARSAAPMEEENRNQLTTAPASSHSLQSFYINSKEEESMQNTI
mouse Peroxisome Proliferator-activated Receptor gamma (PPARg), Pparg (gene 19016), sequence (P37238 whole entry, looked up, the tested form may be a part): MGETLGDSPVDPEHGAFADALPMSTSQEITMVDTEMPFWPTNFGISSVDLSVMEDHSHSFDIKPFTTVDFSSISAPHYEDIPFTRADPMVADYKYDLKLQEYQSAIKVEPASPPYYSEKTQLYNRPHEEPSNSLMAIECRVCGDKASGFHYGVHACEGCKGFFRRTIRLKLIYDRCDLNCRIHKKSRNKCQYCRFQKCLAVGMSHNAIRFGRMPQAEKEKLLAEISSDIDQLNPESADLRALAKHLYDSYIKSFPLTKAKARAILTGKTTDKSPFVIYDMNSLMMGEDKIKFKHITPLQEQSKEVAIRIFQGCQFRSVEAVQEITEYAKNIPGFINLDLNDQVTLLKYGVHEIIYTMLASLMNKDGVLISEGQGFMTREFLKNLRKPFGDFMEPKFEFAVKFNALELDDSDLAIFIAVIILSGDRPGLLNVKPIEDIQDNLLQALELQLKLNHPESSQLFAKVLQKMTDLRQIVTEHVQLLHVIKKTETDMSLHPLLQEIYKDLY
Nuclear receptor subfamily 1 group I member 2 (Mus musculus), sequence (O54915 whole entry, looked up, the tested form may be a part): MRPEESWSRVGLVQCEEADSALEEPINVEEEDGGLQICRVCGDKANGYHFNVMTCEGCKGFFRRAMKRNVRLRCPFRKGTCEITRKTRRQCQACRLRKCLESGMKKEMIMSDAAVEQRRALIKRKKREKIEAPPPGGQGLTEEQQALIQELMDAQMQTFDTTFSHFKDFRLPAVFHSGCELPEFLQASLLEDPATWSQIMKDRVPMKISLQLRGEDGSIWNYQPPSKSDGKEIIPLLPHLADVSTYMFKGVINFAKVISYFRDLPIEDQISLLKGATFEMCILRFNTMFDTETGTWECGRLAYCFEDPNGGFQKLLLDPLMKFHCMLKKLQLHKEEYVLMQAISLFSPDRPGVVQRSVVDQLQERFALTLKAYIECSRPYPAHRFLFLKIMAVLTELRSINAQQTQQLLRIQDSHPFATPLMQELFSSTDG
GAL4 Transcription Factor (Internal Marker), GAL4 (gene 855828), sequence (P04386 whole entry, looked up, the tested form may be a part): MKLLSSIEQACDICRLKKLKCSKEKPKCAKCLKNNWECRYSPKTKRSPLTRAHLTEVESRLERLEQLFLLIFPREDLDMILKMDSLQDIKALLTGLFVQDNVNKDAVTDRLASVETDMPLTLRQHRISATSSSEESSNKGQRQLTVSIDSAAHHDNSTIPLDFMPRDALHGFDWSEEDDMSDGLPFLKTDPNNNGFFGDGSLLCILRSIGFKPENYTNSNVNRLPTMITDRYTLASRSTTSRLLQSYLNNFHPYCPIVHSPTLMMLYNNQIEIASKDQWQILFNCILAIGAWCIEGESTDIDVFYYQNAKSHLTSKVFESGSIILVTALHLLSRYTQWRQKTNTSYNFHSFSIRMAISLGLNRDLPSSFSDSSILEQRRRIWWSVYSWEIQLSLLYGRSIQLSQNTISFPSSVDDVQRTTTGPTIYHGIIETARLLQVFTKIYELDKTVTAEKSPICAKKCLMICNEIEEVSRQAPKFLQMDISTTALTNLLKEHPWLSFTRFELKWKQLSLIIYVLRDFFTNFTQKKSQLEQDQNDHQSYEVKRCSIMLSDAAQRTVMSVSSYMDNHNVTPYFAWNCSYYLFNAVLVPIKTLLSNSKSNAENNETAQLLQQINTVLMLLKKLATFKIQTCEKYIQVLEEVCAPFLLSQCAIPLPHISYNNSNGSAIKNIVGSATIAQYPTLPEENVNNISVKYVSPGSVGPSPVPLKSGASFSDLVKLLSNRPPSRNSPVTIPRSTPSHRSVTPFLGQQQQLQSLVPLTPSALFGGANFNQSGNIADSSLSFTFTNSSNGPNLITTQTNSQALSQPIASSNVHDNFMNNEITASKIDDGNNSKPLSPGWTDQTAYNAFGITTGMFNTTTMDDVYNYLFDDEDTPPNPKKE

As usually defined, the AC50 is the concentration giving half of the maximal activity seen. `CC1(C)C(C=C(Cl)Cl)C1C(=O)OC(C#N)c1cccc(Oc2ccccc2)c1` (stereo not drawn): the compound was classed as inactive in [1], in experiment [2], in experiment [7], in experiment [8], in [9] and in experiment [10]. In addition, the call in experiment [11], in experiment [12] and in experiment [14] was inactive. For the same compound, the half-maximal activity concentration (AC50) in experiment [3] is 4.23 µM (active); in experiment [4], 3.54 µM (active); in experiment [5] it was 13.5 µM (active); in experiment [6], 0.579 µM (active); in experiment [13] it was 22.8 µM (active).

Regarding `C=C(C)CN(CC)c1c([N+](=O)[O-])cc(C(F)(F)F)cc1[N+](=O)[O-]`, the compound was called inactive in [10], in [11], in experiment [15] and in [14]. The half-maximal activity concentration (AC50) in [13] is 11 µM (active) and 28.2 µM (active).

On to `CC(C)NC(=O)N1CC(=O)N(c2cc(Cl)cc(Cl)c2)C1=O`, for which the compound was classed as inactive in experiment [1], in [2], in experiment [16], in [7], in experiment [8] and in experiment [9]. Further, the outcome in experiment [17], in experiment [10], in experiment [18], in experiment [15], in [13] and in experiment [14] was inactive. For the same compound, the AC50 was 31.3 µM (active) in experiment [3], 30.4 µM (active) in experiment [5] and 12 µM (active) in experiment [6].

`COP(=S)(OC)SCn1nnc2ccccc2c1=O`: the outcome in experiment [10], in experiment [11], in experiment [18], in experiment [15], in experiment [13] and in [14] was inactive. In addition, the AC50 in experiment [13] is 21.7 µM (active).

`CC1(C)CCC(=Cc2ccc(Cl)cc2)C1(O)Cn1cncn1` (stereo not drawn): the result in experiment [1], in [2], in experiment [3], in experiment [5], in experiment [16] and in [19] was inactive. Moreover, the compound was classed as inactive in experiment [7], in [20], in experiment [8], in experiment [9], in experiment [17] and in experiment [11]. Besides, the result in experiment [18], in experiment [15] and in [14] was inactive. The AC50 is 5.78 µM (active) in experiment [6] and 27.6 µM (active) in experiment [13].
